Assay results: PubChem BioAssay AID751 (NMMLSC, 2007)
Among all 24,000 compounds or so, about 40 (0.2%) were called active. The sample holds actives, similar compounds and a random draw of the others, so the mix is not that of the screen.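 The calls were made as follows: active = inhibition of disassembly above about 33% (limit read from the data); inconclusive = likely self-fluorescent, control bead median signal at least 40; inactive = the rest.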

system: 26S proteasome (yeast, GFP-tagged, ATP-dependent disassembly); test: blockers of yeast 26S proteasome breakdown – biochemical, bead-based flow cytometry, GFP-tagged proteasome, primary screen (AID 751); conditions: anti-FLAG beads, stronger effect = higher value, concentration not given here;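 also: plate controls were ATP control with full disassembly for no effect and ATP-gamma-S intact proteasomes for full effect; higher percent means more bead fluorescence retained so stronger block of disassembly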

Inhibition of disassembly, inactive:
Cc1ccsc1C(C(=O)NC1CCCCC1)N(C(=O)Cc1cccs1)C1CC1 (stereo not drawn) 1.54%
CCOC(=O)Cc1csc(NC(=O)CN(C)S(=O)(=O)c2ccc3c(c2)CCC(=O)N3)n1 0.365%
O=C(NCc1cccs1)c1ccc2c(c1)ncn2C1CCCC1 0.01%
COc1ccc(-c2c(C)nn3c(N4CCC(C(=O)N5CCCCC5)CC4)cc(C)nc23)cc1OC -1.42%
Cc1noc(C)c1S(=O)(=O)N(CC(=O)NCc1ccc(Cl)cc1)c1ccc2c(c1)OCO2 -0.25%
CC(=O)C1C(c2cccc(Oc3ccccc3)c2)NC(=O)NC1(O)C(F)(F)F (stereo not drawn) 3.33%
Cc1noc(/C=C/N(C)C)c1S(=O)(=O)N1CCCC(C(=O)NCc2ccco2)C1 (stereo not drawn) -7.75%
CCOc1ccc(N(CC(=O)NCc2ccc(OC)cc2)S(=O)(=O)c2c(C)noc2C)cc1 -1.57%
Nc1nonc1-c1nc2ccccc2n1CCC(=O)O 1.19%
O=C(NCCCN1CCN(Cc2ccccc2)CC1)C1CCN(S(=O)(=O)N2CCCC2)CC1 -1.86%
CCOC(=O)Cn1c(=O)oc2cc(S(=O)(=O)N(C)Cc3ccco3)ccc21 0.3%
CCOCC(=O)Nc1sc2c(c1C(=O)OCC)CCCC2 1.13%
CCOC(=O)c1nnn(CC(=O)Nc2cccc(F)c2)c1C(=O)OCC -0.09%
COC(=O)c1oc2ccc(Br)cc2c1NC(C)=O 0.425%
O=C(CN1CCN(c2ccccc2F)CC1)c1ccc2c(c1)OCO2 -0.87%
O=C(Cc1nn[nH]n1)NCCC1=CCCCC1 3.56%
CCOC(=O)CN1CC23C=CC(O2)C(C(=O)Nc2ccc(F)cc2)C3C1=O (stereo not drawn) 0.62%
O=C(Nc1nsc(-c2ccccc2)n1)c1ccncc1 -0.11%
Cn1cccc1Cc1nnc(SCC(=O)NCc2ccc3c(c2)OCO3)n1CCc1ccccc1 1.04%
COc1ccc(CN(C(=O)c2cccs2)c2nccs2)cc1OC 0.76%
COc1ccc(OC)c(NC(=O)CC(Cc2ccccc2OC)C(=O)O)c1 (stereo not drawn) -1.04%
COCCNC(=S)c1ccc(OC)cc1 -2.83%
CC(NC(=O)CN1CCN(Cc2ccc(Cl)cc2)C1=O)c1ccc2c(c1)OCCO2 (stereo not drawn) 0.26%
O=C(CN1CCN(c2ncc(C(F)(F)F)cc2Cl)CC1)Nc1ccc2c(c1)OCO2 2.15%
O=C1c2cccnc2C(=O)N1Cc1cccs1 -1.73%
COc1ccc(C2C3=C(OC(C)=O)c4ccccc4C3=Nc3c2c(=O)n(C)c(=O)n3C)cc1 (stereo not drawn) -0.28%
COc1ccccc1-c1nc(C(F)(F)F)c(OC)o1 -0.84%
CC12COC3(C(=O)Nc4ccc(Cl)cn4)CC1CCC32C (stereo not drawn) 0.35%
Fc1ccccc1C(c1nnnn1Cc1ccc2c(c1)OCO2)N1CCN(Cc2ccccc2)CC1 (stereo not drawn) -0.69%
CCN(CC)CCNC(=O)C1c2ccccc2C(=O)N(C)C1c1cn(C)c2ccccc12 (stereo not drawn) -2.19%
Fc1ccc2nc(N3CCCCC3)sc2c1 0.07%
COc1ccc(OC)c(N=Cc2c(O)[nH]c3ccccc23)c1 25.8%
Cc1c2cn[nH]c(=O)c2c(C)n1Cc1ccc(F)cc1 2.63%
CCOC(=O)Cn1c(=O)oc2cc(S(=O)(=O)NCC3CCCO3)ccc21 (stereo not drawn) -1.43%
O=C(NC1(C(F)(F)F)N=C2SCCN2C1=O)c1ccco1 (stereo not drawn) 1.38%
Cc1ccc(C2CC(c3cccc(Br)c3)n3nc(N)nc3N2)cc1 (stereo not drawn) 0.65%
COc1ccc(S(=O)(=O)NC2(C(F)(F)F)N=C3SCCN3C2=O)cc1 (stereo not drawn) 0.29%
Cc1nnc(SCCCn2c(N3CCCCC3)nc3c2c(=O)[nH]c(=O)n3C)s1 -3.02%
CCC1Oc2ccc(Cl)cc2N(CC(=O)O)C1=O (stereo not drawn) -0.77%
CN(C)S(=O)(=O)c1cccc(C(=O)Nc2cccnc2)c1 0.3%
CCn1cc(C(=O)NC2CCCCCC2)c(=O)c2cc(S(=O)(=O)N3CCCCC3)ccc21 -0.53%
Cc1nc2ccc(S(=O)(=O)NC(C(=O)N3CCCCCC3)C(C)C)cc2s1 (stereo not drawn) 0%
Cc1nnc(SCC(=O)N(C(C)C)C(C)C)nc1C 0.76%
C#CCN1C(=O)C(O)(CC(=O)c2cc(OC)ccc2OC)c2ccccc21 (stereo not drawn) -0.27%
COc1ccc(N2C(=O)CCC(C(=O)N(C)C3CCCCC3)C2c2ccc(OC)c(OC)c2)cc1 (stereo not drawn) -1.19%
Nc1ccc(-n2nncc2-c2ccco2)cc1 -0.06%
COc1cc(C2C(C(=O)Nc3ccccc3OC)=C(C)Nc3ncnn32)ccc1O (stereo not drawn) -1.23%
CCCNC(=O)Nc1ccccc1C(=O)Nc1ccc(OC)cc1 0.82%
CCOC(=O)c1ccc(NC(=O)CS(=O)(=O)c2cn(CC)c3ccccc23)cc1 -1.63%
CCOC(=O)N1CCC(Nc2c(NCCCN3CCN(c4ccc(OC)cc4)CC3)c(=O)c2=O)CC1 1.14%
CCOC(=O)c1sc(=S)n2c1[nH]c(=O)c1ccc(C(=O)OC)cc12 0.98%
CC(=O)Nc1ccc(S(=O)(=O)N2CCC(N(C)CCC(C)C)CC2)cc1 0.37%
O=C(CN1CCN(C(=O)c2cccc(F)c2)CC1)Nc1ccccc1F 2.43%
CCn1ncc(C2=NOC(C(=O)Nc3ccccc3C(=O)OC)C2)c1C (stereo not drawn) 0.71%
CCn1cc(C(=O)N2CCN(C3CCCCC3)CC2)c2cc(OC)c(OC)cc2c1=O -1.25%
CC(=O)NC1CC2CCCC(C1)N2CC(=O)Nc1ccccc1 (stereo not drawn) -0.95%
Cc1ccc(C(CC(=O)O)Nc2nc(N3CCCCC3)nc(N3CCCCC3)n2)cc1 (stereo not drawn) 0.5%
Cc1nonc1NC(=O)c1ccccc1Br -2.02%
